According to PubChem BioAssay (NCI):
Values joined by “and” are separate entries in the source; they are usually repeats but may differ in a detail not shown here. Equal entries are not always repeated. Compounds without any hit were thinned out: in the full panel of roughly 83,000, 20% have a hit.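 Each cell line was grown in a 96-well plate and treated with one concentration of compound for 48 hours. Values below 10 were considered active.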 A number with no mark means an inactive call. Active and inactive are the calls of the source.

What follows are molecules tested on MDA-MB-468 breast (assay: NCI-60 one-dose screen, 48 h (100 = growth as untreated, 0 = no growth, -100 = all killed)). Settings: 10 µM unless noted.

| Compound | growth |
| --- | --- |
| O=C(O)c1ccccc1N=Cc1ccccc1 | 112% |
| CCN1CCN(C(=S)SCC(=O)Nc2nc3ccc(OC)cc3s2)CC1 | 97.7% |
| CCCOC(=O)C(O)c1ccccc1 (stereo not given) | 102% |
| CN(C)CCOc1cccc(NC2=C(Cl)C(=O)C(Nc3cccc(OCCN(C)C)c3)=C(Cl)C2=O)c1 | -47.1% (active) |
| O=c1[nH]c2ccccc2cc1-c1nc2ccc(Cl)cc2[nH]1 | 60.7% |
| N#Cc1c(-c2ccc(Cl)cc2)nc(SCc2ccc([N+](=O)[O-])cc2)nc1N1CCNCC1 | -44.2% (active) |
| CCOc1ccccc1-c1cc(-c2cccs2)c(C#N)c(=O)[nH]1 | 2.06% (active) |
| CC1=CC(=O)C=CC1(C)C(Cl)(Cl)Cl (stereo not given) | 98.4% |
| CCN(CC)CCCC(C)NCc1ccccc1 (stereo not given) | 112% |
| Cc1ccccc1-n1nnc(C(=O)Nc2nc3ccc(F)cc3s2)c1C | 32.8% |
| CC(=O)OCC(=O)[C@@]1(O)CC[C@H]2[C@@H]3CC[C@@H]4C[C@H](O)CC[C@]4(C)[C@H]3C(=O)C[C@@]21C | 98.1% |
| Nc1ccc(N=Nc2ccc(S(=O)(=O)O)cc2)cc1S(=O)(=O)O | 150% and 75.5% |
| N=C(N)c1ccc(-c2ccc(-c3ccc(F)cc3)s2)cc1 | -90.7% (active) |
| CC1(C)N=C(N)N=C(N)N1c1ccc(S(=O)(=O)Nc2nccs2)cc1 | 103% |
| CS(=O)c1nccc(-c2c(-c3ccc(F)c(OCc4ccccc4)c3)nc3sccn23)n1 (stereo not given) | -19.4% (active) |
| O=S(=O)(c1cccc(NC2=Nc3cccc4cccc2c34)c1)N1CCCC1 | 36.4% |
| COC(=O)[C@H]1[C@H]2C[C@@H]3c4[nH]c5cc(OC)ccc5c4CCN3C[C@H]2C[C@@H](OC(=O)/C=C/c2cc(OC)c(OC)c(OC)c2)[C@@H]1OC | 9.21% (active) |
| CC(C)(C)c1cnc(CSc2cnc(NC(=O)C3CCNCC3)s2)o1 | -43.7% (active) |
| Brc1cccc(-c2cc(-c3ccc4nccnc4c3)[nH]n2)c1 | 22.9% [25 µM] |
| CC1NC(C)c2ccc3ccccc3c2O1 (stereo not given) | 109% |

| Compound | growth |
| --- | --- |
| Nc1nccc(Nc2ccccc2)n1 | 116% |
| COc1ccc(-c2nc(SCC(C)C)nc(N/N=C(/C)c3ccc(OC)c(OC)c3)c2C#N)cc1 | 91.5% |
| O=C1/C(=C/c2ccccc2O)N=C2SCCCN12 | 99.2% |
| N#Cc1c(N)nn(C(=O)c2ccc(NC(=O)c3ccccn3)cc2)c1-c1ccc(Cl)cc1 | -29.3% (active) |
| CCC1CCCCN1C(=S)N/N=C(\C)c1ccccn1 (stereo not given) | -2.96% (active) |
| O=C(N/N=C/c1c(Cl)cccc1Cl)c1cccnc1Nc1cccc(C(F)(F)F)c1 | 26.6% |
| CCCCCCCCCCCCCCCCn1cc[n+](C)c1 | -79% (active) |
| Clc1cc(Cl)c(OCC#CI)cc1Cl | -26% (active) |
| IC(I)I | 106% |
| COc1ccc(C2Nc3nc(OC)n(C)c(=O)c3N=C3c4ccccc4C(=O)C32)cc1 (stereo not given) | 104% |
| C[C@H]1[C@H](C)CC[C@]2(C(=O)N3CCN(C)CC3)CC[C@]3(C)C(=CC[C@@H]4[C@@]5(C)C/C(=C/c6cccnc6)C(=O)C(C)(C)[C@@H]5CC[C@]43C)[C@H]12 | -83.2% (active) |
| CCCCOc1ccc(/C=C2/SC(N3CCCC3)=NC2=O)cc1 | 93.1% |
| O=C1OCC2=C1C(c1cccc(Cl)c1)c1cc3c(cc1N2CCO)CCC3 (stereo not given) | -9.35% (active) |
| CC1(C)CC(=O)C2=C(C1)N(c1ccc(OC(F)(F)F)cc1)C(N)=C(C#N)C2c1ccc(Cl)cc1 (stereo not given) | 93.1% |
| CCN(CC)CCN1C(=O)c2c(c(C)c3c(oc4cc(OC)ccc43)c2C)C1=O | 114% |
| CCCCCC(=O)Oc1ccc(/C(=C(\C)c2ccc(OC)cc2)c2ccc(OCCN3CCCCC3)cc2)cc1 | 85.3% |
| CCN(CC)CCCC(C)Nc1c(C)cnc2cc(Cl)c(C)cc12 (stereo not given) | 99.7% |
| COc1ccc(C(=O)/C=C/c2c(C(F)(F)F)nc3ccccn23)cc1OC | -59.9% (active) |
| CS(=O)(=O)N1CCN(Cc2cc3nc(-c4cccc5[nH]ncc45)nc(N4CCOCC4)c3s2)CC1 | -19.6% (active) |
| CCOc1ccc2nc(-c3cccc(OCC(=O)NC(C)C)c3)nc(Nc3ccc(-c4cn[nH]c4)cc3)c2c1 | 21% |
